Compound activity deposited in PubChem BioAssay by National Center for Advancing Translational Sciences (NCATS).
Most compounds without a hit are left out; they make up all but 11% or so of the library.
Sm TGR block – qHTS Assay for the Inhibitors of Schistosoma Mansoni Peroxiredoxins; Potency, µM (series often up to 114 µM), for inactives: at the highest dose activity change, negative = inhibition, usual class: inhibitors; AID 485364, 2010; actives 3% (n = 360,000); purified TGR, DTNB reduction, TNB absorbance 405 nm; note: % is set by controls: 0 for no effect and ±100 for the full control effect; nearly all actives have a fitted effect of over 60% in size
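Kinetic colorimetric format: TGR-catalysed, NADPH-driven DTNB reduction monitored via TNB absorbance. Enzyme dispensed at 20 nM; compound exposure 15 min at room temperature before reaction start.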
Pf growth 96h – Primary qHTS for delayed death inhibitors of the malarial parasite plastid, 96 hour incubation; actives 6.9% (n = 320,000); Potency, µM (doses to about 28.7 µM), without a hit: at the top dose activity change, negative = inhibition, most hits filed as inhibitors; AID 504834, 2011; P. falciparum luciferase reporter growth, 96 h; note: % is set by controls: 0 for no effect and ±100 for the full control effect
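Infected RBCs, 2% Hct / 0.05% parasitemia final; luciferase-reporter P. falciparum; cpd 96 h, 37 C, 5% CO2; luciferase detection reagent; luminescence.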
Pf growth 48h – Primary qHTS for delayed death inhibitors of the malarial parasite plastid, 48 hour incubation; P. falciparum luciferase growth in erythrocytes, 48 h; Potency, µM (highest dose often 28.7 µM), for the others: at the highest dose activity change, negative = inhibition, usual class: inhibitors; actives 5.9% (n = 310,000); AID 504832, 2011; note: % is set by controls: 0 for no effect and ±100 for the full control effect
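A one-generation exposure of luciferase-tagged malaria parasites in RPMI 1640/Albumax erythrocyte culture, 37 C and 5% CO2. Inhibition is inferred from decreased luminescence after adding detection reagent.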
NS1 function inh – qHTS Assay for Inhibitors of Influenza NS1 Protein Function. Potency, µM (highest dose often 46.1 µM), for the others: at the top dose activity, positive = more growth. actives 0.4% (n = 270,000); calls by dose curve; note: actives are rising curves; nearly all actives have a fitted effect of over 50% in size
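OD600 was taken as the measure of yeast growth restored by compound in an NS1-expressing S. cerevisiae strain. Cells had been washed out of glucose medium and diluted 1:100 into galactose -URA medium, pH 6.0.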
AMA1-RON2 inh – qHTS for Inhibitors of AMA1-RON; Towards Development of Antimalarial Drug Lead: Primary Screen; Plasmodium falciparum AMA1 (3D7) - RON2 peptide interaction; AlphaScreen AMA1-biotinylated RON2 peptide binding; Potency, µM (doses to about 58.2 µM), without a hit: at the highest dose activity change, negative = inhibition, usual class: inhibitors; actives 0.2% (n = 360,000); AID 720542, 2013;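 note: 0% = vehicle wells and -100% = peptide control; nearly all actives have a fitted effect of over 45% in size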
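AMA1 (3D7) with his tag at 25 nM final met compounds first, then biotinylated RON2 peptide at 25 nM; detection used donor plus acceptor beads, 10 µg/mL apiece, read by AlphaScreen after 30 min at room temperature.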
* = called active by the depositor; ? = inconclusive; · = not tested or not shown; [ ] = remark or other dose. Unless noted, calls come from the whole dose curve; as a rule, active = well fitted curve in the direction sought with a large enough effect; inconclusive = small, poorly fitted or top-dose-only effect, or another doubt; inactive = no such curve, though single readings can be large; an effect the other way counts as inactive or inconclusive. Potency is the fitted concentration of half-maximal effect.

SMILES	Sm TGR block	Pf growth 96h	Pf growth 48h	NS1 function inh	AMA1-RON2 inh
CN1CCC(=C2c3ccccc3CCc3sccc32)CC1	-1%	-29%	15µM*	·	-13%
CCOc1ccc(C(C)=O)cc1COC(=O)c1ccc2c(c1)NC(=O)CS2	11µM*	?	?	·	1%
CCOC(=O)[C@@H]1[C@H]2COc3cc(OC)ccc3[C@@H]2N2C(=O)N(c3ccc(Cl)cc3)C(=O)[C@]12C	·	·	·	·	0%
O=C(NCc1ccccc1)C(=O)Nc1nc(C23CC4CC(CC(C4)C2)C3)cs1	-7%	-29%	?	2%	8%
CC(C)(C)CN1CCN(CCCc2ccccc2)C(CCO)C1 (stereo unspecified)	-27%	?	?	-7%	-13%
C/C(=N\NC(=O)c1cc(C)nc2ccccc12)c1ccncc1	1%	-12%	5%	7%	64%
Cc1ccc(NC(=O)CC2Oc3ccc(C)cc3NC2=O)cc1 (stereo unspecified)	1%	305%	·	5%	-6%
CCn1ncc(Cl)c1C(=O)NC(=S)Nc1ccccc1Br	28µM*	?	-9%	-42%	40%
CC(C)CC1C(=O)N(Cc2cn(CC3CCCCC3)nn2)CCS(=O)(=O)N1Cc1ccc(-c2ccncc2)cc1 (stereo unspecified)	·	·	·	·	-5%
COc1cccc2c1C(=O)c1c(O)c3c(c(O)c1C2=O)CC(O)(C(C)=O)CC3OC1CC(O)C(O)C(C)O1 (stereo unspecified)	·	·	·	·	11%
COc1ccccc1-c1ccc(=O)n(CC(=O)NC(C)(C)C)n1	0%	7.4µM*	46%	0%	-8%
O=C(NC1CCCCCC1)C1c2ccccc2C(=O)N1Cc1ccco1 (stereo unspecified)	50µM*	1µM*	0%	-5%	-2%
CC(OC(=O)c1ccc(Cl)c([N+](=O)[O-])c1)C(=O)N1CCN(Cc2ccccc2)CC1 (stereo unspecified)	-14%	?	12µM*	·	-3%
Cc1ccc(C(=O)Nc2ccccc2N2CCCCC2)cc1S(=O)(=O)N1CCOCC1	·	·	·	·	-4%
CC(=O)c1cnc(Nc2ccccc2)s1	-2%	103%	·	-45%	39%
CCOC(=O)c1c(S(=O)(=O)N2CCC(C(=O)N3CCN(c4cc(C)ccc4C)CC3)CC2)c(C)n(C)c1C	-6%	·	·	·	·
CCOC(=O)c1c(C)n(C)c2cc(Br)c(OC)cc12	0%	48%	7%	-1%	13%
CC(NC(=O)c1ccco1)C(c1cccs1)N1CCN(c2ccccc2)CC1 (stereo unspecified)	-3%	13µM*	12µM*	-53%	-6%
CCc1ccccc1NC(=O)CN1C(=O)c2cccnc2Oc2ccc(Cl)cc21	-18%	·	·	·	·
O=C(Nc1ccc2c(c1)OCCO2)C(C1CC1)N1CCN(c2ccc(F)cc2)CC1 (stereo unspecified)	·	·	·	·	-4%
CC1CC(C)CN(S(=O)(=O)c2ccc3c(c2)oc(=O)n3CC(=O)NCc2cccnc2)C1 (stereo unspecified)	9%	10µM*	?	3%	10%
CCOc1ccc(NC(c2ccccc2)P(=O)(OC)OC)cc1 (stereo unspecified)	16µM*	?	52%	20%	-19%
COc1cccc(-n2c(=O)c3sc4ccccc4c3n(CC(=O)Nc3cccc(Cl)c3)c2=O)c1	5%	·	·	·	·
O=C1N=c2ccccc2=C1c1sc(=S)n(-c2ccc(O)cc2)c1O	-2%	?	-1%	-4%	2%
O=C(CN1C(=O)NC2(CCCC2)C1=O)Nc1ccc(F)c([N+](=O)[O-])c1	-20%	?	-15%	3%	3%
SMILES	Sm TGR block	Pf growth 96h	Pf growth 48h	NS1 function inh	AMA1-RON2 inh
CSCCC(NS(=O)(=O)c1ccc2c(c1)oc(=O)n2C)C(=O)NC1CCN(Cc2ccccc2)CC1 (stereo unspecified)	?	1.9µM*	8%	·	-11%
CCOP(=O)(c1ccccc1)c1nc(-c2ccccc2C)oc1NCc1ccccc1 (stereo unspecified)	6%	?	12µM*	6%	-6%
COc1cccc(-c2cc(C(=O)Nc3ccc([N+](=O)[O-])cn3)c3ccccc3n2)c1	-3%	-6%	?	9%	-8%
O=C1N=c2ccc(Br)cc2=C1c1sc(=S)n(NS(=O)(=O)c2ccccc2)c1O	11µM*	-16%	-14%	-22%	20%
Nc1c(C(=O)Nc2ccccc2)sc2nc(N3CCOCC3)c3c(c12)CCCC3	·	·	·	·	20%
CCSc1ccc([C@@H]2[C@@H]3C(=O)N(CC)C(=O)[C@@H]3[C@]3(C(=O)OC)CCCCN23)cc1OC	?	?	13µM*	·	-9%
O=C(NNC(=O)c1ccccn1)c1cccc([N+](=O)[O-])c1	1%	17%	13µM*	·	74%
O=C(Cn1c(=O)oc2ccc(Cl)cc21)NC1CCCCC1	-1%	9.3µM*	-23%	-2%	3%
O=C1C(Cc2ccccc2)C(c2ccccc2)N1c1ccccc1 (stereo unspecified)	-22%	10µM*	?	12%	19%
Cn1nc(-c2ccccc2)c(CSc2ccccc2)c1Cl	-13%	9.3µM*	·	-6%	63%
Cc1nn2c(NCc3ccccn3)cc(C(C)C)nc2c1-c1ccccc1	-4%	1.7µM*	1.7µM*	-81%	106%
Cc1ccccc1NC(=S)NC(=O)c1cncc(Br)c1	13µM*	14%	3%	23%	42%
CCC(=O)Nc1cc(ON=C(C)C)cc([N+](=O)[O-])c1	0%	-24%	43%	-26%	17%[11.6 µM]
O=C(c1cc(-c2cccc(Cl)c2)nc2ccccc12)N1CCCC1	-2%	-1%	?	-51%	1%
CCOc1ccc(NC(=O)c2sc3nc(N4CCOCC4)c4c(c3c2N)CCCC4)cc1	-11%	13µM*	?	5%	11%
Cc1ccc(C(=O)c2cn(Cc3ccc(F)cc3)c3nc(C)ccc3c2=O)cc1	-4%	·	·	·	·
